An excerpt weighted towards active compounds, which were near 0.77% of everything screened.
HSV replic up – enhancers of HSV replication in host cells, fold increase, host cell viability; HSV replication augmentation in cells; maximum fold increase; 220,000 tested, 0.005% active; in the data active = maximum fold increase above about 1.5; inconclusive = no clear call, values can overlap the other calls; tested in PC3 cells
zVAD death inh – inhibitors of zVAD-triggered necroptosis, primary screen, L929 cells; L929 zVAD necroptosis rescue, ATP luminescence, 24 h; with zVAD 60 µM; viability rescue, % at 10 µM; 220,000 tested, 0.38% active;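 active = activation, scaled between plate controls, above about 75%, limit read from the data; inactive = activation under that limit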
TNF necrop inh – inhibitors of TNF-alpha triggered necroptosis, primary screen, cell-based, Jurkat FADD-/-, single concentration | Jurkat FADD-/- TNF necroptosis rescue, ATP luminescence, 24 h; 0 = TNF only, 100 = no-TNF cells | activation (protection from cell death), % at 10 µM | 220,000 tested, 0.068% active;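 active = activation, meaning protection from cell death, of at least 50% relative to plate controls; inactive = activation below 50%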;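 also: necroptosis triggered by 40 ng/mL TNF-alpha added together with compound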
m-calpain inh – inhibitors of pig calpain II, primary screen, biochemical, fluorogenic peptide substrate, 1536-well; purified calpain II, 30 min; 220,000 tested, 0.37% active; AID 1236, 2008; inhibition, % at 16 µM;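 active = inhibition above about 50%, limit read from the data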
Of the large screens only hits and unclear results are named; the others gave an inactive call.

O=C(CSc1n[nH]c(=O)[nH]c1=O)NC1CC1	none
Cc1sc(NC(=O)c2cccs2)c(C(N)=O)c1C	zVAD death inh 75
O=C(CCCCCN1C(=O)c2ccccc2C1=O)Nc1ccc(S(=O)(=O)N2CCCCC2)cc1	m-calpain inh 53.4
CN(C)C(CNC(=O)c1ccc2c(=O)n(-c3ccccc3F)c(=S)[nH]c2c1)Cc1ccccc1 (stereo unspecified)	none
CCN(CC)c1ccc(C(=O)NC(=S)Nc2cc(S(=O)(=O)N3CCOCC3)ccc2-n2cncn2)cc1	m-calpain inh 58
Cc1ccc(C(=O)c2c(C)oc3c2C(=O)C(=O)c2ccccc2-3)cc1	none
CCCCC(=O)Nc1ccc(C(=O)c2ccccc2)cc1	m-calpain inh 53
N#CC(c1ccccc1)c1ccc2c(C(F)(F)F)cc(C(F)(F)F)nc2n1 (stereo unspecified)	none
O=C(NCCc1csc(-c2ccccc2)n1)c1ccc(Br)o1	none
COc1cccc(-c2noc(CCCC(=O)Nc3ccc(C(N)=O)cc3)n2)c1	none
COc1ccc(NC(=S)NCCc2c(C)[nH]c3ccc(OC)cc23)cc1	m-calpain inh 61.6
O=C(Oc1ccc2c(c1)OCO2)C12CC3CC(CC(C3)C1)C2	m-calpain inh 66.2
CN1CCN(c2ccc(C(=O)c3ccc(Br)cc3)cc2[N+](=O)[O-])CC1	none
CCOC(CNC(=O)c1ccc2c(c1)ncn2-c1cccc(F)c1)OCC	none
CS(=O)(=O)c1ccccc1-c1nc(-c2ccc([N+](=O)[O-])cc2)no1	none
Cc1nn(Cc2c(F)cccc2Cl)c(C)c1[N+](=O)[O-]	TNF necrop inh 76
COc1ccc(-n2c(SCC(=O)O)nc3sc4c(c3c2=O)CCC4)cc1	HSV replic up inconclusive
Cc1ccc(NC(=O)c2ccc(C(C)(C)C)cc2)cc1-n1cnnn1	m-calpain inh 62.1
COc1cc(Br)cc(CNc2ccc(F)c([N+](=O)[O-])c2)c1O	m-calpain inh 91.4
Cc1ccc(CN(Cc2ccccc2)C(=S)NCC(=O)NCc2cccnc2)o1	none
CCOc1ccc(Nc2nnc(SCc3nc4ccccc4c(=O)[nH]3)s2)cc1	m-calpain inh 51.6
CC(=O)Nc1ccc(C(=O)c2ccccc2)cc1	none
COc1cc(NS(=O)(=O)c2ccc(NC(=S)NC(=O)c3sc4ccccc4c3Cl)cc2)ncn1	m-calpain inh 57.5
Cc1ccc(N2C(=N)/C(=C3/Nc4ccccc4S3)C(c3ccccc3)C2=O)cc1 (stereo unspecified)	none
CCc1ccc(OCC(=O)c2c(O)c3ccccc3oc2=O)cc1	none
COc1ccc(-n2c(C)nc3sc4c(c3c2=O)CCC4)cc1	TNF necrop inh 93
COc1ccccc1C(=O)NCc1ccccn1	none
CC(C)(C)c1ccc(-c2cn(-c3ccc(Br)cc3)c3[n+]2CCCS3)cc1	none
CCCOc1ccc(NC(=O)C2CC(=O)N(C)C(=Nc3cccc(OC)c3)S2)cc1 (stereo unspecified)	none
Oc1ccc2cc(Br)ccc2c1CN1CCCC1	none
O=S(=O)(Nc1ccccn1)c1ccc(Cl)c2ccccc12	none
COCCNC(=O)c1ccc2c(c1)ncn2-c1ccc(F)c(F)c1	zVAD death inh 75
COc1ccc(-c2nc3c(-c4ccc(Cl)cc4)cnn3cc2C)cc1F	none
O=C(Cc1ccc(Br)cc1)Nc1ncc([N+](=O)[O-])s1	none
Cc1ccccc1NC(=O)CSC1=C(C#N)C(c2ccsc2)CC(=O)N1 (stereo unspecified)	none
COc1ccc(Nc2nc(NC(C)(C)C)nc(N3CCCC3)n2)c(OC)c1	none
O=C(O/N=C/c1ccc2c(c1)OCO2)c1ccc([N+](=O)[O-])cc1	m-calpain inh 70.0
O=[N+]([O-])c1ccc(Nc2ccccc2)nc1	TNF necrop inh 90
COC(C(=O)Nc1c(F)cccc1F)c1ccccc1 (stereo unspecified)	none
N#CC1=C(SCC(=O)Nc2nccs2)NC(=O)CC1c1ccccc1 (stereo unspecified)	zVAD death inh 82, TNF necrop inh 75
COc1ccc(OC)c(CNc2ccc([N+](=O)[O-])cc2C)c1	m-calpain inh 51
COc1cc(C(=O)Nc2ccc(-n3cnnn3)c(C)c2)cc(OC)c1OC	none
CC(C)NC(=S)N/N=C/C1=CCC2CC1C2(C)C (stereo unspecified)	m-calpain inh 51.2
CC(C)Sc1nc2c([nH]c3ccccc32)c(=O)n1C	m-calpain inh 82
CCCCN(CC)CCCNC(=S)Nc1ccc2nc3n(c(=O)c2c1)CCCCC3	m-calpain inh 64.8 (no result: zVAD death inh)
C[C@H](NC(=O)Nc1cccc(Br)c1)C(=O)O	none
Cc1cc2sc3ccccc3c(=O)c2c(C)c1O	none
O=C(Cc1ccc(Cl)cc1)Nc1ncc([N+](=O)[O-])s1	m-calpain inh 77.2
COc1ccc(-n2nnnc2S(=O)(=O)CC(=O)N2CCCCC2)cc1	zVAD death inh 79.3
CCCn1c(SCc2nc3ccccc3s2)n[nH]c1=O	m-calpain inh 50.2
Cc1cccc(OCCC(=O)Nc2ccc(S(=O)(=O)N3CCCC3)cc2)c1	none
COc1ccc(Cc2noc(CN3CCCN(C4Cc5ccccc5C4)CC3)n2)cc1OC	none
COC(=O)c1sc(S(=O)(=O)N2CCC(C(=O)O)CC2)c(C(=O)OC)c1C	zVAD death inh 83.3
O=C(CSc1nc2ccccc2c(=O)n1-c1ccccc1)N1CCc2ccccc21	m-calpain inh 68.2
O=C(CSc1nc2ccccc2c(=O)n1-c1ccccc1)N1CCCc2ccccc21	none
O=S(N1CCc2ccccc21)C12CC3CC(CC(C3)C1)C2 (stereo unspecified)	m-calpain inh 102.8
CC(C)C(NC(=O)C(Cc1ccccc1)NC(=O)OCc1ccccc1)C(=O)O (stereo unspecified)	none
COc1ccc(-n2cnnc2SCC(=O)Nc2cccnc2Cl)cc1	none
COCCNC(=O)/C(C#N)=c1\s/c(=C\c2ccccc2OC(F)F)c(=O)n1Cc1ccccc1	none
CCc1ccc(NC(=S)NC(=O)CC(C)C)cc1	none
CC(=O)N/N=C/C1=CCC2CC1C2(C)C (stereo unspecified)	none
Cc1cc(-n2cnc(-c3cn[nH]c3C)n2)no1	none
COCCn1c(C)cc(C(=O)COC(=O)CNC(=O)c2ccccc2)c1C	m-calpain inh 58.7 (no result: zVAD death inh)
COCC(C)n1c(C)cc(C(=O)COC(=O)CNC(=O)c2ccccc2)c1C (stereo unspecified)	none
O=C(Nc1ccc(F)cc1)Nc1ccc([N+](=O)[O-])cn1	none
O=C(CC12CC3CC(CC(C3)C1)C2)NC(=S)Nc1ccc(CN2CCOCC2)cc1	none
CCOC(=O)c1c2c(c(=S)n(-c3ccccc3)c1N)CCC2	m-calpain inh 51.3
Cc1cccc(NC(=O)CN2C(=O)N/C(=C/c3cc(C)n(-c4ccncc4)c3C)C2=O)c1	none
O=C(Nc1ccccc1C(=O)Nc1nnc(C(F)(F)F)s1)c1ccccc1Cl	none
O=C(CN1C(=O)/C(=C/c2cccc(Br)c2)SC1=S)Nc1cccnc1	none
O=[N+]([O-])c1ccc(Nc2cccc(F)c2)nc1	TNF necrop inh 70
O=c1c(C(c2ccccc2)c2c(O)sc3ccccc3c2=O)c(O)sc2ccccc12	m-calpain inh 51 (no result: HSV replic up)
O=C(CSc1nnnn1-c1ccccc1)CSc1nnnn1-c1ccccc1	m-calpain inh 75.8
CCOC(=O)N1CCN(c2ccc(Cl)c(Cl)c2)CC1	none
CCC(=O)N1CCc2cc(S(=O)(=O)N3CCc4ccccc4C3)ccc21	m-calpain inh 54
